Screening data: PubChem BioAssay, National Center for Advancing Translational Sciences (NCATS)
HTT aggregate: qHTS Multiplex Assay to Identify Dual Action Probes in a Cell Model of Huntington: Aggregate Formation (GFP); hit rate 1.1% among 220,000; Potency, µM (doses to about 46.1 µM), for inactives: top-dose activity change, negative = inhibition, actives largely listed as inhibitors; PC12 HttQ103-GFP aggregates, Acumen cytometry, 40 h; also: potency is read from the fitted curve at half-maximal effect; % is scaled to controls: 0 for no effect and ±100 for the full control effect; nearly all actives have a fitted effect of over 60% in size
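Read-out: GFP aggregate count by laser scanning cytometer (488 nm excitation, 500-530 nm emission, 1–25 µm objects >6 SD above background). Cells: PC12, inducible HTTex1-Q103-GFP, 100 nM tebufenozide; compounds titrated.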
HTT cytoprotect: qHTS Multiplex Assay to Identify Dual Action Probes in a Cell Model of Huntington: Cytoprotection (ATP) | PC12 HTT-Q103 induced, cytoprotection, ATP luminescence, 40 h | Potency, µM (titrated, usually from 56.4 µM), for inactives: cytoprotection (ATP increase), most hits filed as activators | hit rate 0.14% among 230,000 | AID 1471, 2008; also: potency is read from the fitted curve at half-maximal effect; % of control where 0% means no effect; nearly all actives have a fitted effect of over 45% in size
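Stable PC12 Q103-GFP cells in serum-supplemented, phenol red-free DMEM; induction by tebufenozide at 100 nM final; compound dose series; cell viability quantified luminescently from ATP.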
JMJD2E inh: qHTS Assay for Inhibitors of Human Jumonji Domain Containing 2E (JMJD2E) | JMJD2E catalytic domain, FDH-coupled NADH fluorescence (FDH is formaldehyde dehydrogenase) | Potency, µM (top dose mostly 57.1 µM), inactives show top-dose activity change, negative = inhibition, hits mostly inhibitors | hit rate 1.6% among 230,000; active = well fitted inhibition curve with a large enough effect, not every such curve was filed as active; inconclusive = small, poorly fitted or top-dose-only effect, or another doubt; inactive = no such curve, though single readings can be large or run the other way;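 also: potency is read from the fitted curve at half-maximal effect; 0% = wells with enzyme and -100% = buffer wells without enzyme; nearly all actives have a fitted effect of over 50% in size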
Target sequence (B2RXH2 1-337 limits assumed): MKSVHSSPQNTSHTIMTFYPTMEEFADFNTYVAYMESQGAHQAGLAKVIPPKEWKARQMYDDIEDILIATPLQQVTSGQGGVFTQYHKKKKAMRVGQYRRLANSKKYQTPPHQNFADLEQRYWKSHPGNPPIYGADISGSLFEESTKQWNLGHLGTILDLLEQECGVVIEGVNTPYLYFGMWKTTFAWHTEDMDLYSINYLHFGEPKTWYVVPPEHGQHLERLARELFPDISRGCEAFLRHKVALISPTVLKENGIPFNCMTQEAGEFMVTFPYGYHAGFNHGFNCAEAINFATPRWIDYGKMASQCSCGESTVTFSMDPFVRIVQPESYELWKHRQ
RGS12 GoLoco inh: qHTS Assay for Inhibitors of RGS12 GoLoco Motif Activity (Red Fluorophore); Potency, µM (titrated, usually from 61.6 µM), for inactives: at the highest dose activity, negative = inhibition, actives largely listed as inhibitors; hit rate 0.44% among 230,000; Guanine nucleotide-binding protein G(i) subunit alpha-1 (Homo sapiens), P63096; Gai1:RGS12 GoLoco peptide FP, rhodamine, 10 min; AID 880, 2007; active = well fitted inhibition curve with a large enough effect, not every such curve was filed as active; inactive = no such curve, though single readings can be large or run the other way; also: potency is read from the fitted curve at half-maximal effect; % is scaled to controls: 0 for no effect and ±100 for the full control effect; nearly all actives have a fitted effect of over 30% in size
FBPA coupling cs: qHTS Assay for Inhibitors of Fructose-1,6-bisphosphate Aldolase from Giardia Lamblia: Coupling assay counterscreen; coupling enzyme system counterscreen, AmpLite Red fluorescence; activity change, negative = inhibition, % at 58.2 µM, hits read low; hit rate 0.67% among 290,000; AID 2472, 2010; in the data active = activity change below about -30%; also: % is scaled to controls: 0 for no effect and ±100 for the full control effect
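First, compound is pin-transferred into glyceraldehyde-3-phosphate coupling-enzyme reagent at 57.5 uM final and held 10 min at RT. Next, substrate, coupling system and AmpLite Red are added. After 20 min RT, fluorescence (525/598 nm) is read.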
VDR inh: Inhibitors of the vitamin D receptor (VDR): qHTS | Vitamin D3 receptor (Homo sapiens), P11473 | VDR-SRC2-3 peptide fluorescence polarization, 2 h | Potency, µM, for the others: max response, negative = inhibition, most hits filed as inhibitors | hit rate 0.93% among 400,000; also: potency is read from the fitted curve at half-maximal effect; % is scaled to controls: 0 for no effect and ±100 for the full control effect
Target sequence (P11473 whole entry, looked up): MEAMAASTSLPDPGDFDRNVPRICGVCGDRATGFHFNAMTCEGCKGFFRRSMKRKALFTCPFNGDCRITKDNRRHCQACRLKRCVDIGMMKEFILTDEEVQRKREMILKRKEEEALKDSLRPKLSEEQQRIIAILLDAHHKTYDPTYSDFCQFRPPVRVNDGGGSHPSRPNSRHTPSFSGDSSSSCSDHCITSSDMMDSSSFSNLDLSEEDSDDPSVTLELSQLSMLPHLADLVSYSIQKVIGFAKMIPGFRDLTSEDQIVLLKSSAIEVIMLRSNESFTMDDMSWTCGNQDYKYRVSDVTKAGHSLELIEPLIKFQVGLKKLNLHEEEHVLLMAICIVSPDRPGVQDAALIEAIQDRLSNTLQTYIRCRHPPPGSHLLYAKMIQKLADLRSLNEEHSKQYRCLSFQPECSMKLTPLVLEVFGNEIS
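After 23 nl compound addition and a short centrifugation, plates sat for 2 hours at ambient temperature; polarization of fluorescence then indicated loss of VDR binding to peptide SRC2-3.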
* hit, by the source's call; ? = inconclusive; . = no result shown; ! = a repeat was not active; [ ] = remark or other dose. Only some compounds are listed: those with a hit (about 2.3% of all), similar ones and a draw of the others. Unless noted, calls follow the shape of the dose curve; as a rule, active = well fitted curve in the direction sought with a large enough effect; inconclusive = small, poorly fitted or top-dose-only effect, or another doubt; inactive = no such curve, though single readings can be large; an effect the other way counts as inactive or inconclusive.

SMILES	HTT aggregate	HTT cytoprotect	JMJD2E inh	RGS12 GoLoco inh	FBPA coupling cs	VDR inh
CCC(C)NC(=O)c1c(N)n(Cc2ccc3c(c2)OCO3)c2nc3ccccc3nc12 (stereo not drawn)	?	-17.9%[0.074 µM]	?	-10.0%	-37.3*	-1.7%
CCOP(=S)(OCC)SCn1c(=O)oc2cc(Cl)ccc21	.	.	-11.6%	-7.5%	-2.2	35.5µM*
CCn1c(N)c(C(=O)NC)sc1=S	-21.2%	2.8%	?	-13.6%	-1.6	25.1µM*
O=C1NC(=O)N(c2ccc(F)cc2)C(=O)/C1=C/c1ccsc1	17.7%	-51.3%	-1.1%	17.2%	-0.1	?
CS/C(N)=C(C#N)/C(C#N)=C(\N)SC	.	-163.4%	.	-10.3%	1.6	44.7µM*
C=CC(N)=O	.	?	.	2.4%	.	.
COC(=O)N(c1ccccc1)P1(=S)OCCO1	3.2%	-24.6%	-3.0%	-12.4%	-2.2	?
NC(=NCCC[C@@H](N)C(=O)O)N[N+](=O)[O-]	.	15.1%[1.9 µM]	.	.	.	.
CCOc1ccc(N2C(=O)/C(=C/c3ccco3)C(=O)NC2=S)cc1	.	.	.	.	7.8	79.4µM*
CON(C)C(=O)Nc1ccc(Br)cc1	.	.	.	.	2.9	10.2%
CCOc1ccc(N2C(=O)/C(=C\c3cccs3)C(=O)NC2=S)cc1	16.4%	16.0%	-4.1%	62.3%	-2.0	5.9%
C[N+]1(C)CCN(c2ccccc2)CC1	-17.5%	-17.0%	-25.8%	28.2µM*!	0.0	5.9%
CSCC[C@H](NC(=O)[C@H](CC(C)C)NC(=O)[C@@H](Cc1cnc[nH]1)NC(=O)[C@H](Cc1ccccc1)NC(=O)[C@@H](Cc1ccccc1)NC(=O)[C@@H](N)Cc1ccc(O)cc1)C(N)=O	.	.	.	.	-0.6	-13.9%
CC(C)(C)OC(=O)N1CC[C@H]1COc1cnc[c]([Sn]([CH3])([CH3])[CH3])c1	.	-44.0%[10 µM]	.	8.8%[14.2 µM]	1.8	6.1%
CCOC(=O)C(SP(=S)(OC)OC)c1ccccc1 (stereo not drawn)	.	.	.	.	1.0	3.55µM*
Cc1ccc(C[N+](C)(C)C)o1	.	-5.8%	-6.1%	-29.3%	-3.1	-0.7%
O=C1C=C2C(=CCOC2O)O1 (stereo not drawn)	.	.	-3.4%	-0.7%	0.1	12.6µM*
c1ccc2c([C@@H]3CCN(CCN4CCOCC4)C3)c[nH]c2c1	.	1.8%[10 µM]	.	5.9%[14.2 µM]	.	.
O=C(Nc1ccc(Br)cc1)c1cc(Br)cc(Br)c1O	?	-82.7%	.	8.8%	-14.9	56.2µM*
COc1ccc(-n2c(C)cc(C(=O)C[N+]34CCN(CC3)CC4)c2C)cc1	6.9%	-3.7%	22.4µM*	-18.9%	7.0	0.3%
CCC(C)NC(=O)c1c(N)n(CC2CCCO2)c2nc3ccccc3nc12 (stereo not drawn)	-8.6%	-22.7%	?	3.6%	-39.6*	-9.7%
O=C(CN1C(=O)S/C(=C\C=C\c2ccccc2)C1=O)Nc1ccccc1C(=O)O	-7.7%[9.22 µM]	-1.8%[10 µM]	-10.7%	7.9%	1.2	79.4µM*
O=C1OC(c2cc(I)c(O)c(I)c2)(c2cc(I)c(O)c(I)c2)c2ccccc21	.	?	.	-49.6%	2.8	20µM*
CC(C)C[C@H]1C(=O)N2CCC[C@@H]2[C@]2(O)O[C@](NC(=O)[C@H]3C=C4c5cccc6[nH]cc(c56)C[C@H]4N(C)C3)(C(C)C)C(=O)N12	.	0.1%	.	.	.	.
CCC(C)C(=O)OC1C(O)C2C(CN3CC(C)CCC3[C@]2(C)O)C2C[C@]34O[C@@]5(O)C(OC(=O)C(C)(O)CC)CCC3(C)C5C(OC(C)=O)C(OC(C)=O)C4[C@@]21O (stereo partly drawn)	.	1.41µM*	7.2%	1.7%	0.7	2.3%
SMILES	HTT aggregate	HTT cytoprotect	JMJD2E inh	RGS12 GoLoco inh	FBPA coupling cs	VDR inh
NO	.	-7.5%[1.9 µM]	1.41µM*	-14.6%	.	-3.6%
CC(=O)OC1CC2C(C)(C)C(=O)C=C[C@]2(C)C2CC[C@]3(C)C(=CC(=O)OC3c3ccoc3)[C@]12C (stereo partly drawn)	.	?	-3.0%	-1.4%	0.3	20µM*
Cc1ccccc1NC(=O)CCl	25.1%[9.22 µM]	14.1%[10 µM]	5.7%	10.7%	3.8	-27.1%
Cc1nn(C)c(C)c1-c1cccc2c1CCC(N(C)C)C2 (stereo not drawn)	.	-19.9%	.	-5.7%	-0.6	10.8%
CC12C=CC(=O)C=C1CCC1C2=CCC2(C)C1CC[C@@H]2C(=O)CN1CCN(c2cc(N3CCCC3)nc(N3CCCC3)n2)CC1 (stereo partly drawn)	.	-9.1%	.	14.7%	-37.7*	3.16µM*
N[C@H](CCCP(=O)(O)O)C(=O)O	.	?	?	0.4%	-1.8	3.2%
CC(=O)N1CC[N+](C)(C)CC1	.	-35.1%	11.2µM*	-34.9%	6.0	1.2%
Cn1c[n+](C)cc1C(O)c1ccccc1 (stereo not drawn)	-0.2%	-12.3%	?	14.1µM*	-0.2	8.1%
CC1CN1P(=O)(Oc1ccc2ccccc2c1)N1CC1C (stereo not drawn)	.	.	.	.	.	-4.3%
CN1CCc2cc(O)cc3c2[C@H]1Cc1ccc(O)c(O)c1-3	.	-5.6%[1.9 µM]	.	.	.	4.47µM*!
C=C(CC1(C(C)NP(=O)(c2ccccc2)c2ccccc2)CC1)c1ccccc1 (stereo not drawn)	.	-43.3%	-8.4%	7.4%	-1.5	.
CC(C)=CCCC1(C)C=Cc2c(O)c3c(c(CC=C(C)C)c2O1)OC12C(CC4CC1C(C)(C)OC2(C/C=C(/C)C(=O)O)C4O)C3=O (stereo not drawn)	.	3.16µM*	?	-8.4%	-0.2	50.1µM*
O=C1NC(=O)N(Cc2ccccc2)C(=O)/C1=C\N1CCCc2ccccc21	-12.0%	-37.8%[10 µM]	0.8%	-8.9%	-6.6	35.5µM*
N[C@@H]1CCc2cc(O)c(O)cc2C1	.	9.4%[1.9 µM]	.	.	.	.
CC(C)CCNC(=O)c1c(N)n(CC2CCCO2)c2nc3ccccc3nc12 (stereo not drawn)	16.1%[9.22 µM]	7.0%[0.074 µM]	?	2.8%	-42.5*	-9.1%
CC1=CC(=O)NP(=O)(Oc2ccc3ccccc3c2)N1 (stereo not drawn)	8.0%	-7.0%	-8.7%	12.6µM*	4.4	-9.7%
N#CC(C#N)=NNc1ccc(OC(F)(F)F)cc1	.	-164.4%	-16.7%	3.0%	12.0	0.891µM*
C=C(C)[C@@H]1CN[C@H](C(=O)O)[C@H]1CC(=O)O	.	-20.2%[1.9 µM]	.	.	.	.
C=CCN1C[C@H](C)N([C@H](c2ccc(C(=O)N(CC)CC)cc2)c2cccc(O)c2)C[C@H]1C	.	-21.7%	7.8%	3.5%	0.4	11.1%
CN1C(=O)NC(=O)/C(=C/c2ccc([N+](=O)[O-])o2)C1=O	-4.8%[9.22 µM]	8.2%[10 µM]	?	-23.7%	-10.3	70.8µM*
